In PubChem BioAssay (Tox21):
Where “and” joins values, the source holds several entries; their conditions need not be identical. Equal entries are not always repeated. Inconclusive results are not listed. Entries that show only a call come without a potency. Calls of active or inactive are those of the source. Unless noted, calls come from the whole dose curve; as a rule, active = well fitted curve in the direction sought with a large enough effect in the repeat runs; inconclusive = weak or mixed curves; inactive = no such curve, though single readings can be large; an effect the other way counts as inactive or inconclusive.

Columns and labels:
[1] = qHTS assay to test for compound auto fluorescence at 590 nm (red) in HEK293 cells (AID 720679)
In short: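 Red autofluorescence, HEK293 cells: 2,000 cells/well; attach 4-5 hr 37C; add 23 nL cpd or DMSO; incubate o/n 37C 5% CO2; read Ex540/Em590; Rose Bengal sodium reference.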

[2] = qHTS assay to test for compound auto fluorescence at 460 nm (blue) in HEK293 cell free culture (AID 720681)
In short: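 Test compounds were pinned into cell-free culture medium (DMEM with 10% FBS) and fluorescence was read directly at Ex/Em 405/460 nm. Signals were expressed as fluorescence equivalents of triamterene, with DMSO vehicle as control.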

[3] = qHTS assay to test for compound auto fluorescence at 590 nm (red) in HepG2 cell free culture (AID 720684)
In short: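 Readout: intrinsic compound fluorescence at 590 nm emission after 540 nm excitation, scaled to Rose Bengal sodium. Matrix was cell-free MEM with 10% FBS; DMSO vehicle wells served as control.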

[4] = qHTS assay to test for compound auto fluorescence at 535 nm (green) in HepG2 cell free culture (AID 720686)
[5] = qHTS assay to identify small molecule antagonists of the glucocorticoid receptor (GR) signaling pathway - cell viability counter screen (AID 720693); note: nearly all actives have a fitted effect of over 55% in size
[6] = qHTS assay for identifying genotoxic compounds that show differential cytotoxicity against isogenic chicken DT40 cell lines with known DNA damage response pathways - Rev3 mutant cell line (AID 743014); note: nearly all actives have a fitted effect of over 55% in size; note: potency is the fitted concentration of half-maximal effect
[7] = qHTS assay for identifying genotoxic compounds that show differential cytotoxicity against isogenic chicken DT40 cell lines with known DNA damage response pathways - Rad54/Ku70 mutant cell line (AID 743015); note: nearly all actives have a fitted effect of over 60% in size; note: potency is the fitted concentration of half-maximal effect
[8] = qHTS assay to identify small molecule antagonists of the thyroid receptor (TR) signaling pathway - cell viability counter screen (AID 743064); note: nearly all actives have a fitted effect of over 50% in size
In short: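 Fluorescence from CellTiter-Fluor, added after 23.5 h exposure at 37 °C, reported viability of GH3.TRE-Luc cells co-treated with compound and 1 nM T3. Measured in the same wells as the luciferase TR readout.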

[9] = qHTS assay to identify small molecule antagonists of the thyroid receptor (TR) signaling pathway (AID 743065); note: nearly all actives have a fitted effect of over 55% in size; note: potency is the fitted concentration of half-maximal effect
In short: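 GH3.TRE-Luc rat pituitary cells carrying two TR response elements driving luciferase were plated for 4 h, given compound plus 1 nM T3 (final), and incubated 23.5 h at 37 C. ONE-Glo luminescence measured reporter inhibition; CellTiter-Fluor fluorescence tracked cytotoxicity.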

[10] = target: Estrogen receptor (Homo sapiens) (UniProt P03372); assay: qHTS assay to identify small molecule agonists of the estrogen receptor alpha (ER-alpha) signaling pathway (AID 743075; calls by dose curve;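 note: HEK293 GripTite cells with ER-alpha and UAS-driven beta-lactamase reporter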; note: potency is the fitted concentration of half-maximal effect)
Chain of Estrogen receptor (Homo sapiens) (P03372 whole entry, looked up): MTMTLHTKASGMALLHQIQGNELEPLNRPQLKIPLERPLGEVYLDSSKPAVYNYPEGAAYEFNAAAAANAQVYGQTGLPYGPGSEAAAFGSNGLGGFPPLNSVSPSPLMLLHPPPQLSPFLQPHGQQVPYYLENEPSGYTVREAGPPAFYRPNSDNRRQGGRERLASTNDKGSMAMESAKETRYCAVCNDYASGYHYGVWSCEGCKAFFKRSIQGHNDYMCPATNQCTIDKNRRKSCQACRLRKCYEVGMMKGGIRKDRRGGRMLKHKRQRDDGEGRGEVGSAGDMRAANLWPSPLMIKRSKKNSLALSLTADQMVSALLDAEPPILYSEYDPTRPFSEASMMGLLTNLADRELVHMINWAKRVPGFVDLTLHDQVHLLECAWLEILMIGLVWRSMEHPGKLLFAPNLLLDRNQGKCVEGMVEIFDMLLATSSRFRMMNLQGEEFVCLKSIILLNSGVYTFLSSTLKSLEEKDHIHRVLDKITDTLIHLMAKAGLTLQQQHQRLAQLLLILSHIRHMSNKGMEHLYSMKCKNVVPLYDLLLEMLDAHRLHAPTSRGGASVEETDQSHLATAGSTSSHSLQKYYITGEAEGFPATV

[11] = target: Estrogen receptor (Homo sapiens) (UniProt P03372); assay: qHTS assay to identify small molecule agonists of the estrogen receptor alpha (ER-alpha) signaling pathway using the BG1 cell line (AID 743079); note: nearly all actives have a fitted effect of over 20% in size; note: potency is the fitted concentration of half-maximal effect
[12] = qHTS assay to identify small molecule antagonists of the estrogen receptor alpha (ER-alpha) signaling pathway using the BG1 cell line (AID 743080; calls by dose curve;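 note: BG1 cells stimulated with 17beta-estradiol alongside compound; series mostly up to about 70 µM; nearly all actives have a fitted effect of over 25% in size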)
In short: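 Readout is ONE-Glo luminescence, taken 30 min at room temperature after reagent addition, preceded by a CellTiter-Fluor viability read; BG1-Luc-4E2 cells had received compound and 17beta-estradiol for 21.5 h at 37 C.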

[13] = target: Aryl hydrocarbon receptor (Homo sapiens) (UniProt P35869); assay: qHTS assay to identify small molecule that activate the aryl hydrocarbon receptor (AhR) signaling pathway (AID 743085); note: nearly all actives have a fitted effect of over 15% in size; note: potency is the fitted concentration of half-maximal effect;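 for activation: HG2L7.5c1 human HepG2 liver cells with stably integrated DRE-driven firefly reporter; series mostly up to about 70 µM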
Chain of Aryl hydrocarbon receptor (Homo sapiens) (P35869 whole entry, looked up): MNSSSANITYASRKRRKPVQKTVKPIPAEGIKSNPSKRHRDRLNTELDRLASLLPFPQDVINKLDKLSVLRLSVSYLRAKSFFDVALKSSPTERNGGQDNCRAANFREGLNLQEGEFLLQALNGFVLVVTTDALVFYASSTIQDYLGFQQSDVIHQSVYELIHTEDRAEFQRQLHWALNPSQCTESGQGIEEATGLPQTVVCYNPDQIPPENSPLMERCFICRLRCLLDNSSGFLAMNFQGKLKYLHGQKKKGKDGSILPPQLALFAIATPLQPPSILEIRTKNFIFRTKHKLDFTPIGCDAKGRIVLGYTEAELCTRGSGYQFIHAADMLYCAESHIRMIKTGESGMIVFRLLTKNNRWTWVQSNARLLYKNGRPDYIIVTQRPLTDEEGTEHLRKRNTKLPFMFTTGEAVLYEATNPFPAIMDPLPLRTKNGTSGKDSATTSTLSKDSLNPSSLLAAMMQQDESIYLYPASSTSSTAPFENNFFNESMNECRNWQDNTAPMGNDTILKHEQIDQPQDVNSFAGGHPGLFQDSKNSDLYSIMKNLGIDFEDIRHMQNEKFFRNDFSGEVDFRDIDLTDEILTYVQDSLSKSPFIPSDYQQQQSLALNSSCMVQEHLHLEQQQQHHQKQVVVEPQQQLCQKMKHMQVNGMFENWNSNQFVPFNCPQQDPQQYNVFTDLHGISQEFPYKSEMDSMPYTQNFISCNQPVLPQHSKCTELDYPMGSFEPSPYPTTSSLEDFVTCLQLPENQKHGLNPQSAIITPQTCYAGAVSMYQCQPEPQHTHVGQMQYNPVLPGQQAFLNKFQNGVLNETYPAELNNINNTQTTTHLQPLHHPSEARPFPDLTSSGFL
In short: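 Cell line HG2L7.5c1 (human hepatoma, 20× DRE-luc). Plated, 5 h 37C, compound/DMSO added, 24 h 37C. CellTiter-Fluor 30 min 37C → fluorescence; then ONE-Glo 30 min RT → luminescence.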

[14] = target: Peroxisome proliferator-activated receptor gamma (Homo sapiens) (UniProt P37231); assay: qHTS assay to identify small molecule agonists of the peroxisome proliferator-activated receptor gamma (PPARg) signaling pathway (AID 743094; active = well fitted activation curve with a large enough effect in the signal ratio in the repeat runs, not every such curve was filed as active; the % refers to the signal ratio)
Chain of Peroxisome proliferator-activated receptor gamma (Homo sapiens) (P37231 whole entry, looked up): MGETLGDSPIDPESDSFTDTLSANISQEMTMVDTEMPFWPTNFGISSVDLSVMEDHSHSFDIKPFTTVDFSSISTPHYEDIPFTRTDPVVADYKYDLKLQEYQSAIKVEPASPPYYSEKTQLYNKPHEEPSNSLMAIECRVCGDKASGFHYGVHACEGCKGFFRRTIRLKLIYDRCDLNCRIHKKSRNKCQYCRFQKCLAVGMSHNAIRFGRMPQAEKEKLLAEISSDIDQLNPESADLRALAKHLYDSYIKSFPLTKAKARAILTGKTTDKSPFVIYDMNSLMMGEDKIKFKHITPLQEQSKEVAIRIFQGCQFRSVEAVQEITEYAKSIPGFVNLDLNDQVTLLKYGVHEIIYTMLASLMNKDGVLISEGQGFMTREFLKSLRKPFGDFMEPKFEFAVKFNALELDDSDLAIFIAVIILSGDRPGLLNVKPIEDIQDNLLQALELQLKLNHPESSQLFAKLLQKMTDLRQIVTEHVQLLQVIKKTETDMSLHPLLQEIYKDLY
In short: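 Agonist activity was taken from a beta-lactamase reporter (FRET substrate, 1 h at room temperature) in HEK293H cells carrying a PPARg UAS-bla construct. Compounds in DMSO were incubated 17 h at 37C after a 5 h cell pre-incubation.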

[15] = target: Nuclear receptor subfamily 1 group I member 2 (Homo sapiens) (UniProt O75469); assay: CYP3A4 induction through human pregnane X receptor (PXR) by small molecules, qHTS assay (AID 1346984); note: nearly all actives have a fitted effect of over 40% in size; note: potency is the fitted concentration of half-maximal effect
In short: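 Read-out is luminescence after One-Glo addition, following a 3 hr, 37C incubation with Luciferin-IPA CYP3A4 substrate (3uM final). Before that, compounds were on DPX-2 cells (HepG2 co-transfected with PXR element plus CYP3A4-promoter luciferase) for 24 hr at 37C.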

[16] = target: Nuclear receptor subfamily 1 group I member 2 (Homo sapiens) (UniProt O75469); assay: Human pregnane X receptor (PXR) activation by small molecules, qHTS assay (AID 1346985); note: nearly all actives have a fitted effect of over 40% in size
In short: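 DPX-2 cells (HepG2 co-transfected with a PXR response element and a CYP3A4-promoter luciferase construct) were seeded at 2,000 per well, rested 5 hr at 37C, then exposed to DMSO-dissolved compounds for 24 hr. Activation was read as luciferase luminescence.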

[17] = qHTS assay for small molecule disruptors of the mitochondrial membrane potential (AID 720635); note: potency is the fitted concentration of half-maximal effect
In short: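 HepG2 cells (2,000/well) attached overnight at 37C, then took compound for 1 hr at 37C, 5% CO2. Mito-MPS dye was added for 30 min; fluorescence was read at 490/535 nm (monomers) and 540/590 nm (aggregates).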

[18] = qHTS assay to test for compound auto fluorescence at 535 nm (green) in HepG2 cells (AID 720675)
[19] = qHTS assay to identify small molecule antagonists of the androgen receptor (AR) signaling pathway using the MDA cell line - cell viability counter screen (AID 743041; note: nearly all actives have a fitted effect of over 45% in size)
In short: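 qHTS viability read-out; MDA-kb2 AR-luc; R1881-stimulated; 16 h exposure at 37C, 0% CO2; CellTiter-Fluor, 30 min; fluorescence intensity.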

[20] = target: Glucocorticoid receptor (Homo sapiens) (UniProt P04150); assay: qHTS assay to identify small molecule agonists of the glucocorticoid receptor (GR) signaling pathway (AID 720691; active = well fitted activation curve with a large enough effect in the signal ratio in the repeat runs, not every such curve was filed as active; the % refers to the signal ratio)
Chain of Glucocorticoid receptor (Homo sapiens) (P04150 whole entry, looked up): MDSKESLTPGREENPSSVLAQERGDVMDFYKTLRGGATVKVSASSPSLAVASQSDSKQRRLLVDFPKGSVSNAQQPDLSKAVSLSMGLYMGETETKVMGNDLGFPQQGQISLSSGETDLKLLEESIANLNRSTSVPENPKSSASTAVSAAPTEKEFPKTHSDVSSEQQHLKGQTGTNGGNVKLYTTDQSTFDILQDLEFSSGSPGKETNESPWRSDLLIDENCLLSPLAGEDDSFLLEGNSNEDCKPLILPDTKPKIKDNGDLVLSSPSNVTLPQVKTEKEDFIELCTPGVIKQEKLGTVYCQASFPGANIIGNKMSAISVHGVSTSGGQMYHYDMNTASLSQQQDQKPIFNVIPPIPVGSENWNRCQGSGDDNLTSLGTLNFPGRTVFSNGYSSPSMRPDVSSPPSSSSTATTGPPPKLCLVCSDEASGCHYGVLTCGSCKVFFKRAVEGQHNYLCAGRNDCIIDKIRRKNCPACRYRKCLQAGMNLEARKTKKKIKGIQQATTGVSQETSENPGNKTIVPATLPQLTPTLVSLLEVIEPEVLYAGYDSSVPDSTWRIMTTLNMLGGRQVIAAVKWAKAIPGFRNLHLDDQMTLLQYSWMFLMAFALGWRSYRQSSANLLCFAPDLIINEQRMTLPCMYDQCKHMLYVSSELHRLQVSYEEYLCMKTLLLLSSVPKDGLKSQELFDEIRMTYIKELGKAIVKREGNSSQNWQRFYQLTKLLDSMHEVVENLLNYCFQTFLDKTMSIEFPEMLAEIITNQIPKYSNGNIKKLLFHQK
In short: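 Agonist-mode qHTS in HeLa cells stably expressing a glucocorticoid-response-element beta-lactamase reporter. Fluorescence intensity read with FRET substrate (2 h, room temperature) after 18 h compound treatment at 37 C.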

SMILES	outcome [1]	Potency [2]	outcome [3]	Potency [4]	Potency [5]	Potency [6]	Potency [7]	Potency [8]	Potency [9]	Potency [10]	Potency [11]	Potency [12]	Potency [13]	Potency [14]	Potency [15]	Potency [16]	Potency [17]	Potency [18]	Potency [19]	Potency [20]
CCC(C)(S(=O)(=O)CC)S(=O)(=O)CC	inactive	inactive	inactive	inactive	inactive	inactive	inactive	inactive	inactive	inactive	inactive	inactive	inactive	inactive	inactive	inactive				
CNC(C)C(O)c1ccc(O)cc1 (stereo not drawn)	inactive	inactive	inactive	inactive			inactive	inactive	inactive	inactive	inactive	inactive		inactive	inactive	inactive	inactive	inactive	inactive	
CC(=O)[C@H]1CC[C@H]2[C@@H]3CC[C@@H]4C[C@H](O)CC[C@]4(C)[C@H]3CC[C@]12C	inactive	inactive		inactive	inactive		inactive		13.3 µM (active)	26.8 µM [activator] (active)	29.8 µM (active)		inactive	inactive	inactive	inactive		inactive	inactive	inactive
[2H]C([2H])([2H])[C@H](N)Cc1ccccc1	inactive	inactive	inactive	inactive	inactive	inactive	inactive	inactive	inactive	inactive	inactive	inactive	inactive	inactive	inactive	inactive			inactive	inactive
Cc1ccccc1-n1c(CF)nc2ccc(N)cc2c1=O		inactive	inactive		inactive	inactive		inactive	inactive				29.8 µM (active)	inactive	7.08 µM (active)	inactive	inactive	inactive	inactive	
CC(C)(C)c1ccc(O)cc1		inactive	inactive														55.8 µM (active) and 43.3 µM (active)	inactive		
CCC1(c2cnc[nH]2)Cc2ccccc2C1	inactive	inactive	inactive		inactive	26.6 µM (active)	26.6 µM (active)			inactive	inactive	inactive	23.7 µM (active) and 8.41 µM (active)	inactive				inactive	inactive	
O=C1CCCCC1CN1CCCCC1 (stereo not drawn)	inactive	inactive	inactive	inactive	inactive			inactive	inactive	inactive	inactive	inactive	inactive	inactive	inactive	inactive	inactive	inactive		inactive
CC(=O)Oc1ccc2c3c1O[C@H]1[C@@H](OC(C)=O)C=C[C@H]4[C@@H](C2)N(C)CC[C@@]341	inactive	inactive			inactive	inactive		inactive	inactive	inactive	inactive	inactive	inactive	inactive	inactive	inactive	inactive	inactive	inactive	inactive
O=C(CCl)c1ccc(Oc2ccc(C(=O)CCl)cc2)cc1	inactive	inactive	inactive	inactive	inactive	29.8 µM (active)		inactive	inactive	inactive		inactive			inactive	inactive	inactive	inactive	inactive	
CC(N)Cc1ccc(O)cc1 (stereo not drawn)	inactive	inactive	inactive	inactive	inactive	inactive	inactive		inactive	inactive	inactive	inactive		inactive	inactive	inactive		inactive	inactive	inactive
CCCCC[C@@H](O)C1C(=O)OC(C)[C@H](O)/C=C/C=C/C=C/C=C/C=C(\C)C(O)C(O)C(O)C[C@H](O)C[C@H](O)C[C@H](O)C[C@H](O)C[C@@H]1O (stereo partly drawn)		inactive	inactive	inactive	inactive	inactive	inactive	inactive	inactive	inactive	inactive	inactive	inactive	inactive	inactive	inactive	inactive	inactive		inactive
CC(C)C[C@H](CN)CC(=O)O	inactive		inactive	inactive	inactive	inactive	inactive	inactive		inactive	13.3 µM (active)	inactive	inactive	inactive	inactive	inactive	inactive	inactive	inactive	inactive
CC[N+](C)(CC)CCOC(=O)C(O)(c1ccccc1)c1ccccc1	inactive	inactive			inactive	inactive		inactive	inactive	inactive	inactive	inactive	inactive	inactive	inactive	inactive	inactive	inactive		inactive
CCCCNCC(O)c1ccc(O)cc1 (stereo not drawn)	inactive	inactive	inactive	inactive	inactive	inactive	inactive	inactive	inactive						inactive	inactive	inactive	inactive	inactive	inactive
